Source: PubChem BioAssay
S1P4 agonist: S1P4 receptor agonists, primary screen, cell-based. AID 1509, 2009. activation, % at 4.98 µM. hit rate 0.35% among 220,000. S1P4-expressing cell line, agonist reporter assay; in the data active means activation above about 11%;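 further: 0% = DMSO vehicle and 100% = reference agonist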
Target sequence (O95977 whole entry, looked up): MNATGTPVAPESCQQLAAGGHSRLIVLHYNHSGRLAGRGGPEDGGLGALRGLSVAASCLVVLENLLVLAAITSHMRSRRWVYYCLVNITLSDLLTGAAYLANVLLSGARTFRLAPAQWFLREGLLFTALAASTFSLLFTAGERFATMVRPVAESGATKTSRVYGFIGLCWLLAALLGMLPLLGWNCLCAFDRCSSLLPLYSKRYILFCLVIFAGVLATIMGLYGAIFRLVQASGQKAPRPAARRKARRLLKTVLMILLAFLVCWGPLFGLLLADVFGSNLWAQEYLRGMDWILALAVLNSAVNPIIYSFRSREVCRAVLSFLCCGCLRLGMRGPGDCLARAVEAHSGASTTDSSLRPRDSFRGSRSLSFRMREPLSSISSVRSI
CHOP inh: inhibitors of CHOP promoter induction, primary screen, cell-based, unfolded protein response, luciferase reporter. hit rate 3.8% among 220,000. CHO-K1 CHOP-promoter luciferase, tunicamycin-induced, 15-18 h. inhibition, % at 10 µM. AID 2732, 2010;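 active means compounds that reduced the stress-induced luciferase reporter signal by more than about 70% of percent inhibition, limit read from the data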;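 further: 0% = tunicamycin plus vehicle and 100% = wells without tunicamycin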
S1P4 antag: S1P4 receptor antagonists, primary screen, cell-based; Sphingosine 1-phosphate receptor 4 (Homo sapiens), O95977; S1P4-expressing cells, antagonist mode, reporter read-out; inhibition, % at 4.98 µM; hit rate 0.26% among 220,000; AID 1510, 2009; in the data active means inhibition above about 29%;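 further: 0% = wells stimulated with agonist and 100% = vehicle wells without agonist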
Hsp70 activator: Hsp70 transcriptional activators, primary screen, cell-based, HeLa, Hsp70 promoter luciferase, luminescence, 10 µM; HeLa Hsp70 promoter luciferase reporter; scaled: vehicle 0, proteasome-inhibitor control 100%; activation, % at 10 µM; hit rate 0.04% among 200,000; AID 1203, 2008;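 active means activation above the mean across all tested compounds plus 3 SD, cutoff set per campaign, cut at about 5.5% in these data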;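 further: 100% = MG132 at 30 µM as the positive control and 0% = DMSO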
S1P4 antag conf: S1P4 receptor antagonists, human, confirmation, cell-based; shares compounds with S1P4 antag; S1P4-expressing cell line, antagonist mode, reporter read-out; inhibition, % at 4.98 µM; hit rate 71% among 520; in the data active means inhibition above about 30%
S1P1 antag: S1P1 receptor antagonists, human, counter-screen for S1P4 antagonist project, cell-based. shares compounds with S1P4 antag. cell-based S1P1 antagonist counterscreen, inhibition. inhibition, % at 4.98 µM. hit rate 37% among 520; in the data active means inhibition above about 40%;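 further: receptor stimulated with S1P near its EC80; 0% = agonist stimulated wells and 100% = vehicle only wells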
CHOP confirm: retest of CHOP induction inhibitors, confirmation, cell-based. shares compounds with CHOP inh. CHO-CHOP promoter luciferase reporter, tunicamycin-induced, luminescence. inhibition, % at 10 µM. hit rate 45% among 2,100. AID 504437, 2011;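 active means mean of three repeat readings of reporter signal inhibition above a set limit, cut at about 70% in these data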;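 further: 0% = tunicamycin plus vehicle and 100% = wells lacking tunicamycin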
Active calls of the source: *; . = no result shown. This is a sample that favours compounds with a hit; in the whole collection about 4.2% have one here.

SMILES | S1P4 agonist | CHOP inh | S1P4 antag | Hsp70 activator | S1P4 antag conf | S1P1 antag | CHOP confirm
CC(Oc1ccccc1)C(=O)N=Nc1c(O)[nH]c2ccc(Br)cc12 (stereo unspecified) | 2 | 101* | 9 | 0 | . | . | -4
CC(C)(C)c1ccc(OCC(O)CN(CCO)CC(O)Cn2ccc3ccccc32)cc1 (stereo unspecified) | 2 | 103* | -7 | 0 | . | . | 4
COc1ccc(Cn2c(O)c(C=Nc3ccccc3)c3ccccc3c2=O)cc1 | 1 | 40 | -4 | 0 | . | . | .
CCOC(=O)COc1ccccc1/C=C\[N+](=O)[O-] | -1 | 107* | 33* | 1 | 114* | 72* | 86*
Cc1cc(Br)c2c(c1)/C(=C/C(=O)c1cccs1)C(=O)N2 | 1 | 99* | 35* | 0 | 68* | 43* | 80*
COc1cc(CNCCN2CCOCC2)ccc1OCc1ccc(Cl)cc1Cl | -1 | 16 | -18 | 0 | . | . | .
O=C1SC(SCc2ccccc2)=N/C1=C\c1ccc(C(=O)O)cc1 | -1 | 43 | -1 | 0 | . | . | .
CC1=CC(C)(C)Nc2ccc(OC(=O)c3ccco3)cc21 | 1 | . | 30* | 0 | 56* | 30 | -233
CCCCN1C(=S)NC[C@@H]1Cc1cccc2ccccc12 | . | 27 | . | . | . | . | .
CC(C)Cn1c(CN(C)Cc2ccccc2)nc2c1c(=O)n(C)c(=O)n2C | -1 | 55 | 2 | 0 | . | . | .
CCc1ccc(OCC(=O)NC(NC(=S)Nc2ccc(Cl)cc2)C(Cl)(Cl)Cl)cc1 (stereo unspecified) | 0 | 102* | 42* | 0 | 0 | -4 | 70*
CCOC(=O)c1cc2c(ccn2C)n1CC(=O)N1CCN(c2ccc(F)cc2)CC1 | 1 | -13 | -12 | 1 | . | . | .
CCC(C)C(NC(=O)C1CCC(C)CC1)C(=O)Nc1ccc(OC)cc1OC (stereo unspecified) | 0 | 10 | -1 | 0 | . | . | .
O=C(/C(=C/O)N=Nc1ccccc1)c1ccncc1 | -4 | 19 | -8 | 0 | . | . | .
C=CCn1c(C2CC2)n[nH]c1=S | 2 | 12 | 9 | 0 | . | . | .
O=C(Cc1ccccc1)Nc1cccc(N2C(=O)C=CC2=O)c1 | 2 | 109* | -12 | 0 | . | . | 132*
Cc1cc(CNC(=O)c2ccc(C)c([N+](=O)[O-])c2)c2ccccc2n1 | 2 | 30 | 7 | 0 | . | . | .
CCOC(=O)COc1cc([N+](=O)[O-])cc2cccnc12 | 1 | 6 | 9 | -1 | . | . | .
COc1ccc(OC)c(C=Nc2ccccc2-c2nc3ccccc3[nH]2)c1 | -2 | 1 | -4 | 0 | . | . | .
O=C(O)CCN1CCc2ccccc2C1c1cccs1 (stereo unspecified) | -1 | -1 | 8 | 0 | . | . | .
CCCOC(=O)CSc1nnc(-c2ccc(Cl)cc2Cl)o1 | 0 | 98* | -1 | 0 | . | . | 30
CC(=O)c1cccc(N2C(=NC(=O)C(C)C)SC3CS(=O)(=O)CC32)c1 (stereo unspecified) | 1 | 2 | 3 | 0 | . | . | .
COc1ccc(N2CC(C(=O)OCC(=O)NCc3ccccc3)CC2=O)cc1 (stereo unspecified) | 1 | -6 | 1 | 0 | . | . | .
CCc1ccc2c(c1)/C(=C/C(=O)c1cccs1)C(=O)N2 | -1 | 109* | 66* | -1 | 109* | 78* | -22
COc1ccc(C(=O)c2c(C(F)(F)F)oc3c2C(=O)c2ccccc2C3=O)cc1OC | -1 | 106* | 33* | -1 | 71* | 57* | 71
SMILES | S1P4 agonist | CHOP inh | S1P4 antag | Hsp70 activator | S1P4 antag conf | S1P1 antag | CHOP confirm
O=C1c2cccc3c([N+](=O)[O-])ccc(c23)C(=O)N1Cc1cccnc1 | 2 | 110* | 72* | 0 | 95* | 42* | -203
O=S(=O)(N1CCCCC1)N1CCCN(S(=O)(=O)N2CCCCC2)CC1 | 3 | 14 | -7 | 0 | . | . | .
CS(=O)(=O)c1nc(-c2ccc(F)cc2)cc(C(F)(F)F)n1 | -3 | 106* | 70* | 2 | 117* | 21 | 110*
CC1=C(C)/C(=N\OS(=O)(=O)c2ccccc2)C=CC1=O | -1 | . | 42* | 1 | 69* | 10 | 124*
CC(=O)OC(C(=O)NCS(=O)(=O)c1ccc(C)cc1)c1cccnc1 (stereo unspecified) | 3 | -7 | -14 | 0 | . | . | .
COCCOC(=O)c1sc2nc[nH]c(=O)c2c1C | 5 | 0 | 5 | 0 | . | . | .
O=C(CC1(O)C(=O)Nc2ccccc21)c1ccc2c(c1)OCO2 (stereo unspecified) | 1 | 7 | -8 | 0 | . | . | .
COc1cc(/C=C2\C(=O)ON=C2c2ccccc2)cc(OC)c1OC | 0 | -28 | -18 | 0 | . | . | .
COc1ccc(-c2cc(C3CCN(Cc4cccc(C(F)(F)F)c4)CC3)[nH]n2)cc1 | 2 | 106* | -13 | 0 | . | . | 104*
CC(/C=N/n1c(C2CCCCC2)n[nH]c1=S)=C\c1ccccc1 | -1 | 107* | 13 | -1 | . | . | 102*
CS(=O)(=O)c1nc(-c2cccs2)cc(C(F)(F)F)n1 | -2 | 111* | 39* | 1 | 119* | 41* | 120*
CC(C)(C)c1ccc(C(O)CCCN2CCC(C(O)(c3ccccc3)c3ccccc3)CC2)cc1 (stereo unspecified) | -1 | 22 | 33* | 0 | 6 | -6 | 134*
CC(NCc1cccn1C)c1ccccc1 (stereo unspecified) | -1 | 10 | -26 | 0 | . | . | .
CC(C)Cn1c2c(c(=O)[nH]c1=O)C(C(F)(F)F)(C(F)(F)F)N=C(CCC1CCCCC1)N2 | 0 | 102* | 4 | 0 | . | . | 82*
O=C(CN1C(=O)S/C(=C\c2ccc(Cl)cc2)C1=O)NNC(=O)c1ccccc1O | 1 | 106* | -10 | 0 | . | . | 14
FC(F)(F)c1cccc(NC(=S)NCC2COc3ccccc3O2)c1 (stereo unspecified) | 0 | 103* | -19 | 0 | . | . | 2
NS(=O)(=O)c1ccc(NC(=O)COC(=O)c2cn(-c3ccccc3)nc2-c2ccccc2)cc1 | 1 | 97* | -16 | . | . | . | -1
Cc1ccccc1/C=N/Nc1ccnc2cc(Cl)ccc12 | 1 | 107* | -9 | 0 | . | . | 88*
CC(=O)Cn1ncc(Br)c(Br)c1=O | -2 | 105* | 33* | 1 | 111* | 51* | 4
O=C(OCn1ncc(Br)c(Br)c1=O)c1c(F)cccc1F | -2 | . | 59* | 4 | 116* | 12 | 125*
Cc1ccnc(N2C(=O)c3cccc4c([N+](=O)[O-])ccc(c34)C2=O)c1 | 1 | 106* | 105* | 0 | 115* | 133* | -53
Oc1ccc(-c2cn3cc(C(F)(F)F)ccc3n2)cc1 | 2 | 6 | -6 | -1 | . | . | .
